Experimental data as given in PubChem BioAssay AID504834 (National Center for Advancing Translational Sciences (NCATS), 2011).
The whole screen tested about 320,000 compounds, of which about 22,000 (6.9%) were called active. Entries that show only a call come without a potency. Inconclusive results (about 27%) are left out. This excerpt belongs to a sample that is enriched for actives. Unmarked numbers belong to inactive results. Calls follow the shape of the dose curve; as a rule, active = well fitted inhibition curve with a large enough effect; inconclusive = small, poorly fitted or top-dose-only effect, or another doubt; inactive = no such curve, though single readings can be large or run the other way.

Assay: Primary qHTS for delayed death inhibitors of the malarial parasite plastid, 96 hour incubation
Conditions: P. falciparum luciferase reporter growth; series mostly up to 28.7 µM
How it was run: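 Infected RBCs, 2% Hct / 0.05% parasitemia final; luciferase-reporter P. falciparum; cpd 96 h, 37 C, 5% CO2; luciferase detection reagent; luminescence.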
Potency is read from the fitted curve at half-maximal effect.

| SMILES | Potency | activity change, negative = inhibition |
| --- | --- | --- |
| CN(CC(=O)Nc1cccc(F)c1)C(=O)C1=COCCO1 | inactive |  |
| CC(C)[C@@H](NC(=O)OC(C)(C)C)C(=O)NCC1CCC(C(=O)N[C@@H](Cc2ccccc2)C(=O)O)CC1 (stereo partly drawn) | inactive |  |
| CCC1(c2ccccc2)NC(=O)N(CC(=O)c2ccc3c(c2)OCO3)C1=O (stereo not drawn) | inactive |  |
| O=C(NC1CCCCC1)c1cc(C2CC2)on1 | inactive |  |
| Cn1ncc(Br)c1C(=O)NC1CCCC1 | inactive |  |
| Cc1ccc(CN(CC(=O)NCC2CCCO2)S(=O)(=O)c2ccc(C)cc2)cc1 (stereo not drawn) | inactive |  |
| C=CCn1c(SCc2cc(C(=O)OC)c(C)o2)nnc1-c1ccncc1 |  | -0.417% [at 5.75 µM] |
| CCOc1ccc(CN(C)C(=O)c2ccc(=O)[nH]c2)cc1 | inactive |  |
| COc1cc(/C(=C/c2ccccc2)c2ccccc2)c2c(c1)oc1ccccc12 | 13.1 µM (active) |  |
| COc1ccc2ccccc2c1/C=N/NC(=O)c1cc(C)[nH]n1 | inactive |  |
| COC(=O)c1ccc(C)c(NC(=O)C2CC(=O)N(C3CCCC(C)C3C)C2)c1 (stereo not drawn) | inactive |  |
| COC(=O)c1ccc(COC(=O)c2cnc(Cl)c(Cl)c2)cc1 | inactive |  |
| CC1CCCCC12NC(=O)N(CC(=O)OCC(=O)NCc1ccc(F)cc1)C2=O (stereo not drawn) | inactive |  |
| COc1ccc(NC(=O)NC2CC3CCCC(C2)N3Cc2ccccc2)cc1 (stereo not drawn) | inactive |  |
| COc1ccc(S(=O)(=O)N2CCC(C(=O)N3CCCC3)CC2)cc1C | inactive |  |
| CCOc1ccccc1N(CC(=O)Nc1ccccc1C(=O)OC)S(C)(=O)=O | inactive |  |
| COC(=O)Cc1ccc(OC(=O)C2CCN(S(=O)(=O)c3ccc(OC)c(OC)c3)CC2)cc1 | inactive |  |
| Cc1ccc(N2C(=O)C3C4C=CC(CC4)C3C2=O)cc1Cl (stereo not drawn) | 3.7 µM (active) |  |
| CSCCC(NC(=O)c1ccco1)C(=O)Nc1cc(C)ccn1 (stereo not drawn) | inactive |  |
| Cc1c(C)n2c(SCC(=O)N3CCCC3)nnc2[nH]c1=O | inactive |  |
| Cc1ccc(S(=O)(=O)N(C)C)cc1NC(=O)COC(=O)/C=C/c1cccs1 | inactive |  |
| CC(=O)NC(CC(=O)O)c1ccc(F)cc1 (stereo not drawn) | inactive |  |
| O=C(N/C(=C\c1ccc([N+](=O)[O-])cc1)C(=O)N1CCCCC1)c1ccco1 | inactive |  |
| Cc1ccc(C(=O)N2CCN(C3CCCCC3)CC2)s1 | inactive |  |
| CCOC(=O)c1cc(S(=O)(=O)NCCc2ccc(OC)c(OC)c2)cn1C | 13.1 µM (active) |  |
| CCC1(C(=O)c2ccccc2)C(c2cccc([N+](=O)[O-])c2)C1(C(=O)OC)C(=O)OC (stereo not drawn) | 13.1 µM (active) |  |

| SMILES | Potency | activity change, negative = inhibition |
| --- | --- | --- |
| COCCn1c(SCC(=O)Nc2ccc3c(c2)CCC3)nc2ccccc2c1=O | inactive |  |
| O=C(O)c1ccccc1NC(=S)NC(NC(=O)c1ccccc1[N+](=O)[O-])C(Cl)(Cl)Cl (stereo not drawn) | 13.1 µM (active) |  |
| CC1CC(C)CN(S(=O)(=O)c2cccc3nonc23)C1 (stereo not drawn) | inactive |  |
| Cc1nc(/N=C(\N)NC(=O)NC2CCCCC2)nc2ccccc12 | 3.29 µM (active) |  |
| Cc1ccc(OCc2nnc(SC3CCc4ccccc4C3=O)n2C)cc1 (stereo not drawn) | 13.1 µM (active) |  |
| Cc1cccc(NC(=S)NC(=O)c2ccc(Br)o2)c1 | inactive |  |
| CC(C)(C)N(CC#CCC(O)(c1ccccc1)C1CCCC1)CCO (stereo not drawn) | inactive |  |
| Cc1cccn2cc(-c3cccc(S(=O)(=O)N4CCCCC4)c3)nc12 | inactive |  |
| CC(C)(C)c1ccc(S(=O)(=O)N2CCN(C(=O)c3ccc4c(c3)C(=O)N(Cc3ccncc3)C4=O)CC2)cc1 | inactive |  |
| COc1ccc2c(c1)c1nc3n(c(=O)c1n2CC(=O)Nc1ccccc1)CCS3 | inactive |  |
| Cc1cnc(NC(=O)CSc2c(Cl)cccc2Cl)s1 | 10.4 µM (active) |  |
| CCOc1cc(CN2CCN(C(=O)CC(C)C)CC2)ccc1OC | inactive |  |
| CCOC(=O)C1CCN(C(=O)C2CCN(S(=O)(=O)N3CCCC3)CC2)CC1 | 6.57 µM (active) |  |
| CN1CCc2nc(SC(C(=O)O)c3ccccc3)c(C#N)c(-c3cccs3)c2C1 (stereo not drawn) | inactive |  |
| Cc1cccc(OP(=O)(Nc2c(C)n(C)n(-c3ccccc3)c2=O)Oc2cccc(C)c2)c1 | inactive |  |
| CCOc1ccc(-c2n[nH]c(C)c2-c2ccccn2)c(O)c1 | inactive |  |
| CCOC(=O)c1c(S(=O)(=O)Nc2cccc(Cl)c2)c(C)n(C)c1C | 10.4 µM (active) |  |
| COCCCNS(=O)(=O)c1cccc(S(=O)(=O)c2cccc(S(=O)(=O)NCCCOC)c2)c1 | inactive |  |
| COc1ccc(N(CCC(=O)NCCc2ccccc2)S(=O)(=O)c2ccc(C)cc2C)cc1 | inactive |  |
| O=C(C1CCN(S(=O)(=O)c2ccc(Br)s2)CC1)N1CCN(c2ccccc2)CC1 | inactive |  |
| CCOc1ccc(N(CC(=O)Nc2cccc(OC)c2)S(C)(=O)=O)cc1 | inactive |  |
| CCCCN1CCNC1=S | inactive |  |
| Cc1ccn2c(=O)c(NC(=O)c3cccc4ccccc34)c(C)nc2c1 | inactive |  |
| Cc1ccc(C(=O)COC(=O)CCN2C(=O)C3C4CCC(C4)C3C2=O)cc1C (stereo not drawn) | inactive |  |
| Cc1cccc(NC(=O)NC(=S)NC(=O)c2ccccc2)c1 | inactive |  |
| O=C(O)CCC(=O)N(Cc1ccccc1)Cc1ccccc1 | inactive |  |

| SMILES | Potency | activity change, negative = inhibition |
| --- | --- | --- |
| CN(C(=O)CCN1C(=O)/C(=C/c2ccccc2F)SC1=S)C1CCS(=O)(=O)C1 (stereo not drawn) | inactive |  |
| CCOc1ccc(CCNC(=O)COC(=O)CCS(=O)(=O)c2ccc(C)cc2)cc1OCC | inactive |  |
| Cc1cc(NC(=O)CCC(=O)N(CC(=O)NCC2CCCO2)c2ccccc2)no1 (stereo not drawn) | inactive |  |
| C=CCN1C2CCCC1CC(NC(=S)Nc1cccc(OC)c1)C2 (stereo not drawn) | inactive |  |
| Cc1ccc(C(=O)NCCN2CCOCC2)cc1C | 7.38 µM (active) |  |
| Cc1ccc(NC(=O)COc2ccc(-n3ccnc3)cc2)cc1Cl | 2.94 µM (active) |  |
| CCC(C(=O)NCc1cccnc1)n1nc(C)c2sc3ccccc3c2c1=O (stereo not drawn) | inactive |  |
| Cc1cccc(OCC(=O)Nc2ccccc2F)c1 | inactive |  |
| CCC(=O)c1cn(CCOc2ccccc2OC)c2ccccc12 | 13.1 µM (active) |  |
| CCC(C)(C)NC(=O)C(c1ccc(OC)cc1)N(C(=O)CCC(=O)Nc1cc(C)on1)c1ccc(OC)cc1OC (stereo not drawn) | inactive |  |
| Cc1cc(C)nc(-n2nc(C)cc2NC(=O)c2ccc(F)cc2F)n1 | 9.28 µM (active) |  |
| C=CCOc1ccc(/C=C/C(=O)OCC(=O)NC2CCCCCC2)cc1 | inactive |  |
| Cc1ccc(-c2cn(S(=O)(=O)c3cccc([N+](=O)[O-])c3)nc2N)cc1 | 6.57 µM (active) |  |
| COc1ccc(S(=O)(=O)n2cnc3ccccc32)c(C)c1 | inactive |  |
| COc1ccc(C(=O)NC2=NCCS2)c(OC)c1 | inactive |  |
| COC(=O)C1=C(C)NC(=O)CC1c1ccccc1OC (stereo not drawn) | inactive |  |
| O=C1C(=O)N(CCCN2CCOCC2)C(c2ccc([N+](=O)[O-])cc2)/C1=C(\O)c1ccc2c(c1)OCCO2 (stereo not drawn) | inactive |  |
| COc1ccc(N(CC(=O)NCCSCc2cccc(Cl)c2)S(C)(=O)=O)cc1 | inactive |  |
| CCSc1nc(O)c(C(c2cccc(OC)c2)c2c(O)nc(SCC)[nH]c2=O)c(=O)[nH]1 | inactive |  |
| CCOc1ccc(-c2nc(N)ncc2-c2ccccc2OC)c(O)c1 | inactive |  |
| O=C(NC(=S)Nc1ccc(Cl)cc1Cl)C1CC1 | inactive |  |
| COc1ccc(-c2nc(SCC(=O)N3CCCC3)n[nH]2)cc1 | inactive |  |
| CN(C)c1ccc(-c2nnc(-c3cccnc3)o2)cc1 | inactive |  |
| Cc1ccc(-c2csc(-c3cc(C)on3)n2)cc1 | inactive |  |
| O=C(Nc1ccncc1)c1ccccc1[N+](=O)[O-] | inactive |  |
| Cc1ccc(OCC(=O)NC(C)c2ccccc2)cc1C (stereo not drawn) | 5.22 µM (active) |  |

| SMILES | Potency | activity change, negative = inhibition |
| --- | --- | --- |
| Cc1cc(C)cc(OCC(=O)NC(C)c2ccccc2)c1 (stereo not drawn) | inactive |  |
| CCOc1ccc(C(CC(=O)O)NC(=O)COc2ccccc2)cc1 (stereo not drawn) | 10.4 µM (active) |  |
| O=C(NC1CCCC1)C1CCN(C(=O)Nc2cccc(Cl)c2)CC1 | inactive |  |
| CCCCn1c(N)c(N(CC(C)C)C(=O)c2cnc(C)cn2)c(=O)[nH]c1=O | inactive |  |
| CN(C)Cc1c(C(=O)N/N=C/c2ccccc2OCc2ccc(F)cc2)nnn1-c1nonc1N | inactive |  |
| Clc1ccc(-c2csc(-c3ccncc3)n2)cc1 | 0.185 µM (active) |  |
| O=C1c2cccc3c([N+](=O)[O-])ccc(c23)C(=O)N1CC1CCCO1 (stereo not drawn) | 10.4 µM (active) |  |
| O=C(NCCc1ccccn1)c1nc(Cn2cc([N+](=O)[O-])cn2)no1 | inactive |  |
| CN(CC(=O)Nc1ccc(N2CCOCC2)cc1)CC(=O)Nc1ccccc1[N+](=O)[O-] | inactive |  |
| C=C(C)COc1ccc(-c2ncncc2-c2ccc(OC)cc2)c(O)c1 | inactive |  |
| COc1ccc(N=Nc2ccc(O)c(P(=O)(c3ccccc3)c3ccccc3)c2)cc1 | inactive |  |
| COc1ccc(NC(=O)CCCC2CCCCC2)c(OC)c1 | inactive |  |
| COc1cc(C2NC(=O)NC(c3ccccc3)=C2C(C)=O)c(Br)cc1OCC(N)=O (stereo not drawn) | inactive |  |
| Cc1cccc(NC(=O)CSCC(=O)Nc2nnc(C3CC3)s2)c1 | inactive |  |
| O=C(Nc1cccc(NC(=O)c2ccccc2[N+](=O)[O-])c1)c1ccccc1Cl | inactive |  |
| COC(=O)C1=C(c2ccc(Cl)c(C(F)(F)F)c2)C[C@@H]2CC[C@H]1N2C(=O)NC1CC1 | 5.86 µM (active) |  |
| CCC(=O)N(Cc1ccccc1)c1ccccn1 | inactive |  |
| COc1ccccc1NC(=O)CSc1nc2sc3c(c2c(=O)n1-c1ccccc1)CCN(C)C3 | 1.65 µM (active) |  |
| Cc1ccc(OCC(=O)N/N=C/c2ccncc2)cc1 | inactive |  |
| O=C(Nc1ccccn1)C1CCN(S(=O)(=O)c2ccccc2)CC1 | inactive |  |
| CC(C)(C)N(Cc1ccccc1)C(=O)c1ccncc1 | inactive |  |
| CN(C(=O)CN1C(=O)CCSc2ccc(S(=O)(=O)N3CCCC3)cc21)c1ccccc1 | inactive |  |
| COc1cc(C(=O)NNC(=O)c2ccc(S(=O)(=O)N3CCCCC3)cc2)cc(OC)c1OC | inactive |  |
| O=C(CN1C(=O)COc2ccc(Cl)cc21)Nc1ccc(N2CCOCC2)cc1 | inactive |  |
| CCC(CCC(C)C1CCC2C3CC=C4CC(O)CC[C@@]4(C)C3CC[C@@]12C)C(C)C (stereo partly drawn) | inactive |  |
